Compounds without any hit were thinned out: in the full panel of roughly 79,000, 15% have a hit. Active and inactive are the calls of the source. No stated cut-off is given here; in the data, active means growth inhibition above about 70%; inactive means the rest.
Assay: NCI Yeast Anticancer Drug Screen. Data for the CLN2oe strain (AID 163);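 further: 0% = growth of vehicle-only control cultures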
Conditions: S. cerevisiae CLN2oe strain, active compounds read high
Procedure: Growth inhibition of yeast strains with defined genetic alterations is measured as a screen for potential anti-cancer activity. Selected strains with alterations in DNA damage repair or cell cycle control were exposed to compounds and growth inhibition was measured relative to vehicle treated controls. The strain used in this assay is CLN2oe

Measured: growth inhibition

C[CH2][Sn]1([CH2]C)[O]C2C(O)OC(CO)C(O)C2[O]1 (stereo not given)
inactive: at 1.2 µM -53% | at 3.7 µM -73% | at 11.0 µM -69% | at 33.0 µM -100% | at 100.0 µM 45%

O=C(O)CCCc1cc(I)c(N(CCCl)CCCl)c(I)c1
active: at 33.0 µM 87% | at 100.0 µM 97%
inactive: at 1.2 µM -13% | at 3.7 µM -23% | at 11.0 µM -13%

CC(C)CC(NC(=O)C(N)C(C)C)C(=O)NC(CCCCN)C(=O)Nc1ccc(N(CCCl)CCCl)cc1 (stereo not given)
inactive: at 1.2 µM -3% | at 3.7 µM 7% | at 11.0 µM 6% | at 33.0 µM 1% | at 100.0 µM -2%

CC[C@@]1(O)C[C@H](OC2CC(N(C)C)C(O)C(C)O2)c2c(O)c3c(c(O)c2[C@H]1OC1CC(N(C)C)C(O)C(C)O1)C(=O)c1cccc(O)c1C3=O (stereo not given in full)
inactive: at 1.2 µM 3% | at 3.7 µM 6% | at 11.0 µM 1% | at 33.0 µM 10%
active: at 100.0 µM 75%

C[N+](CCCl)(CCCl)Cc1cccc2cccc([N+](=O)[O-])c12
inactive: at 1.2 µM -8% | at 3.7 µM -10% | at 11.0 µM -17% | at 33.0 µM -13% | at 100.0 µM -6%

CC1CCCN(CCc2ccccc2)CC1 (stereo not given)
inactive: at 1.2 µM -5% | at 3.7 µM -8% | at 11.0 µM 18% | at 33.0 µM 30% | at 100.0 µM 43%

CC1CN1C1=C(Cl)C(=O)C(N2CC2C)=C(Cl)C1=O (stereo not given)
inactive: at 1.2 µM 0% | at 3.7 µM -8% | at 11.0 µM -7% | at 33.0 µM 27% | at 100.0 µM 54%

COC(=O)C1=C(C(=O)OC)C2OC1c1cc3ccccc3cc12
active: at 11.0 µM 80% | at 33.0 µM 97% | at 100.0 µM 99%
inactive: at 1.2 µM 45% | at 3.7 µM 50%

Source: PubChem BioAssay (NCI)
